# In article PMC12820563, “FoxP3 forms a head-to-head dimer in vivo and stabilizes its multimerization on adjacent microsatellites”:
# The full ranking holds about 16,000 sequences; the median of “rpm ratio (pull-down/input)” is about 0.5, and the highest 2% start at about 5.5. What follows is part of a selection rich in the highest values, with near analogues and random picks from the rest.
# Molecular target: T1, MBP-FoxP3dN (Mus musculus, UniProt Q99JB6 188-423)
# T1 sequence: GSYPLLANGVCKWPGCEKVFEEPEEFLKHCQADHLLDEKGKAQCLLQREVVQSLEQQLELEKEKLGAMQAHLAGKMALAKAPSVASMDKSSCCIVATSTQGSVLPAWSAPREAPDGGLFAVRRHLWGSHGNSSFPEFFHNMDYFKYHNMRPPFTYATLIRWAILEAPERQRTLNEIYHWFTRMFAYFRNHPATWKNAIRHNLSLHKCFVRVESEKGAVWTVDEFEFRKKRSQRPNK
# Assay: PD-seq (MBP pull-down with sequencing); 20 mM Tris-HCl pH 7.5, 100 mM NaCl, 1.5 mM MgCl2, 0.4 uM protein, 0.1 uM dsDNA library, 30 min, room temperature, amylose pull-down; high values mean tight binding
# Details: protein: recombinant; tags: His6-MBP; chain copies: 2; dsDNA, one strand shown
# Procedure, shortened: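 Mouse FoxP3 or FoxP1 fragment lacking the N-terminus, His6-MBP-tagged and expressed in E. coli, was incubated at 0.4 µM with 0.1 µM Klenow-filled degenerate double-stranded DNA library for 30 min at room temperature in Tris pH 7.5 buffer with NaCl and MgCl2. Complexes captured on amylose resin were washed three times and their DNA sequenced on Illumina. Binding is reads-per-million enrichment of pull-down over input, replicates pooled.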
row,Sequence,binding signal
1,GATGATTGTTCTCCCAGCTGATGAATTACGCATCTCGAGTAAACAAATTTTCCTAATCTTTCTGTTCAAGCGCCATCTAC,7.33 RPM ratio (pull-down/input)
2,GATGATTGTTCTCCCAGCTGATGAATTATGAAATTCGAGTAAACAAATTTTCCTAATCTTTCTGTTCAAGCGCCATCTAC,0.632 RPM ratio (pull-down/input)
3,GATGATTGTTCTCCCAGCTGATGAATTTGATTATTCGAGTAAACAAATTTTCCTAATCTTTCTGTTCAAGCGCCATCTAC,4.96 RPM ratio (pull-down/input)
4,GATGATTGTTCTCCCAGCTGATGAATTCATTTGCTCGAGTAAACAAATTTTCCTAATCTTTCTGTTCAAGCGCCATCTAC,2.92 RPM ratio (pull-down/input)
5,GATGATTGTTCTCCCAGCTGATGAATTTTGCTATTCGAGTAAACAAATTTTCCTAATCTTTCTGTTCAAGCGCCATCTAC,5.16 RPM ratio (pull-down/input)
6,GATGATTGTTCTCCCAGCTGATGAATTTGTTGCCTCGAGTAAACAAATTTTCCTAATCTTTCTGTTCAAGCGCCATCTAC,7.02 RPM ratio (pull-down/input)
7,GATGATTGTTCTCCCAGCTGATGAATTCGCCTCCTCGAGTAAACAAATTTTCCTAATCTTTCTGTTCAAGCGCCATCTAC,2.15 RPM ratio (pull-down/input)
8,GATGATTGTTCTCCCAGCTGATGAATTTAGCTGTTCGAGTAAACAAATTTTCCTAATCTTTCTGTTCAAGCGCCATCTAC,1.7 RPM ratio (pull-down/input)
9,GATGATTGTTCTCCCAGCTGATGAATTAACACCTTCGAGTAAACAAATTTTCCTAATCTTTCTGTTCAAGCGCCATCTAC,0.408 RPM ratio (pull-down/input)
10,GATGATTGTTCTCCCAGCTGATGAATTCGGTCATTCGAGTAAACAAATTTTCCTAATCTTTCTGTTCAAGCGCCATCTAC,0.728 RPM ratio (pull-down/input)
11,GATGATTGTTCTCCCAGCTGATGAATTTGGCGACTCGAGTAAACAAATTTTCCTAATCTTTCTGTTCAAGCGCCATCTAC,1.79 RPM ratio (pull-down/input)
12,GATGATTGTTCTCCCAGCTGATGAATTGTTATTATCGAGTAAACAAATTTTCCTAATCTTTCTGTTCAAGCGCCATCTAC,5.54 RPM ratio (pull-down/input)
13,GATGATTGTTCTCCCAGCTGATGAATTATCAAACTCGAGTAAACAAATTTTCCTAATCTTTCTGTTCAAGCGCCATCTAC,0.363 RPM ratio (pull-down/input)
14,GATGATTGTTCTCCCAGCTGATGAATTGTAATACTCGAGTAAACAAATTTTCCTAATCTTTCTGTTCAAGCGCCATCTAC,0.756 RPM ratio (pull-down/input)
15,GATGATTGTTCTCCCAGCTGATGAATTGTTTTGGTCGAGTAAACAAATTTTCCTAATCTTTCTGTTCAAGCGCCATCTAC,3.65 RPM ratio (pull-down/input)
16,GATGATTGTTCTCCCAGCTGATGAATTAATTGTCTCGAGTAAACAAATTTTCCTAATCTTTCTGTTCAAGCGCCATCTAC,3.16 RPM ratio (pull-down/input)
17,GATGATTGTTCTCCCAGCTGATGAATTAGATCATTCGAGTAAACAAATTTTCCTAATCTTTCTGTTCAAGCGCCATCTAC,0.534 RPM ratio (pull-down/input)
18,GATGATTGTTCTCCCAGCTGATGAATTAGTCGAGTCGAGTAAACAAATTTTCCTAATCTTTCTGTTCAAGCGCCATCTAC,0.367 RPM ratio (pull-down/input)
19,GATGATTGTTCTCCCAGCTGATGAATTCGTGCAATCGAGTAAACAAATTTTCCTAATCTTTCTGTTCAAGCGCCATCTAC,3.15 RPM ratio (pull-down/input)
20,GATGATTGTTCTCCCAGCTGATGAATTAGTCTGATCGAGTAAACAAATTTTCCTAATCTTTCTGTTCAAGCGCCATCTAC,0.373 RPM ratio (pull-down/input)
21,GATGATTGTTCTCCCAGCTGATGAATTGGTTTGCTCGAGTAAACAAATTTTCCTAATCTTTCTGTTCAAGCGCCATCTAC,4.24 RPM ratio (pull-down/input)
22,GATGATTGTTCTCCCAGCTGATGAATTATGCAGCTCGAGTAAACAAATTTTCCTAATCTTTCTGTTCAAGCGCCATCTAC,3.11 RPM ratio (pull-down/input)
23,GATGATTGTTCTCCCAGCTGATGAATTAGGACGCTCGAGTAAACAAATTTTCCTAATCTTTCTGTTCAAGCGCCATCTAC,0.484 RPM ratio (pull-down/input)

row,Sequence,binding signal
1,GATGATTGTTCTCCCAGCTGATGAATTAGGTGGCTCGAGTAAACAAATTTTCCTAATCTTTCTGTTCAAGCGCCATCTAC,0.625 RPM ratio (pull-down/input)
2,GATGATTGTTCTCCCAGCTGATGAATTGTTTGATTCGAGTAAACAAATTTTCCTAATCTTTCTGTTCAAGCGCCATCTAC,2.06 RPM ratio (pull-down/input)
3,GATGATTGTTCTCCCAGCTGATGAATTATTTCTGTCGAGTAAACAAATTTTCCTAATCTTTCTGTTCAAGCGCCATCTAC,0.335 RPM ratio (pull-down/input)
4,GATGATTGTTCTCCCAGCTGATGAATTCCTGCATTCGAGTAAACAAATTTTCCTAATCTTTCTGTTCAAGCGCCATCTAC,5.61 RPM ratio (pull-down/input)
5,GATGATTGTTCTCCCAGCTGATGAATTCTAGGTATCGAGTAAACAAATTTTCCTAATCTTTCTGTTCAAGCGCCATCTAC,0.464 RPM ratio (pull-down/input)
6,GATGATTGTTCTCCCAGCTGATGAATTTGTGTAATCGAGTAAACAAATTTTCCTAATCTTTCTGTTCAAGCGCCATCTAC,4.48 RPM ratio (pull-down/input)
7,GATGATTGTTCTCCCAGCTGATGAATTGTTTGTTTCGAGTAAACAAATTTTCCTAATCTTTCTGTTCAAGCGCCATCTAC,7.87 RPM ratio (pull-down/input)
8,GATGATTGTTCTCCCAGCTGATGAATTGTTGTGTTCGAGTAAACAAATTTTCCTAATCTTTCTGTTCAAGCGCCATCTAC,6.09 RPM ratio (pull-down/input)
9,GATGATTGTTCTCCCAGCTGATGAATTCTCTCCATCGAGTAAACAAATTTTCCTAATCTTTCTGTTCAAGCGCCATCTAC,0.223 RPM ratio (pull-down/input)
10,GATGATTGTTCTCCCAGCTGATGAATTAAATCTCTCGAGTAAACAAATTTTCCTAATCTTTCTGTTCAAGCGCCATCTAC,0.29 RPM ratio (pull-down/input)
11,GATGATTGTTCTCCCAGCTGATGAATTTGATGACTCGAGTAAACAAATTTTCCTAATCTTTCTGTTCAAGCGCCATCTAC,3.97 RPM ratio (pull-down/input)
12,GATGATTGTTCTCCCAGCTGATGAATTTGAGTTATCGAGTAAACAAATTTTCCTAATCTTTCTGTTCAAGCGCCATCTAC,0.953 RPM ratio (pull-down/input)
13,GATGATTGTTCTCCCAGCTGATGAATTCTAAAGCTCGAGTAAACAAATTTTCCTAATCTTTCTGTTCAAGCGCCATCTAC,0.248 RPM ratio (pull-down/input)
14,GATGATTGTTCTCCCAGCTGATGAATTGCATCCTTCGAGTAAACAAATTTTCCTAATCTTTCTGTTCAAGCGCCATCTAC,5.53 RPM ratio (pull-down/input)
15,GATGATTGTTCTCCCAGCTGATGAATTGTGTGTATCGAGTAAACAAATTTTCCTAATCTTTCTGTTCAAGCGCCATCTAC,6.39 RPM ratio (pull-down/input)
16,GATGATTGTTCTCCCAGCTGATGAATTTCGCTTGTCGAGTAAACAAATTTTCCTAATCTTTCTGTTCAAGCGCCATCTAC,3.29 RPM ratio (pull-down/input)
17,GATGATTGTTCTCCCAGCTGATGAATTTGCTTGGTCGAGTAAACAAATTTTCCTAATCTTTCTGTTCAAGCGCCATCTAC,5.74 RPM ratio (pull-down/input)
18,GATGATTGTTCTCCCAGCTGATGAATTGCAGCAATCGAGTAAACAAATTTTCCTAATCTTTCTGTTCAAGCGCCATCTAC,2.72 RPM ratio (pull-down/input)
19,GATGATTGTTCTCCCAGCTGATGAATTATTCATTTCGAGTAAACAAATTTTCCTAATCTTTCTGTTCAAGCGCCATCTAC,0.406 RPM ratio (pull-down/input)
20,GATGATTGTTCTCCCAGCTGATGAATTCGTGCATTCGAGTAAACAAATTTTCCTAATCTTTCTGTTCAAGCGCCATCTAC,6.29 RPM ratio (pull-down/input)
21,GATGATTGTTCTCCCAGCTGATGAATTCCCTGTTTCGAGTAAACAAATTTTCCTAATCTTTCTGTTCAAGCGCCATCTAC,0.346 RPM ratio (pull-down/input)
22,GATGATTGTTCTCCCAGCTGATGAATTCCACCCGTCGAGTAAACAAATTTTCCTAATCTTTCTGTTCAAGCGCCATCTAC,0.242 RPM ratio (pull-down/input)
